The whole screen tested about 290,000 compounds, of which about 1,800 (0.62%) were called active. Rule as the data show it: active = inhibition above about 50%; inactive = the rest. Shown is part of a subset that was picked to be rich in actives.
Test: NOD2 signaling inhibitors, cell-based, luminescence, uHTS, HEK293 (AID 1566)
Settings: HEK293 NOD2/NF-kB luciferase reporter, at 4 µM, stronger effect = higher value

Compound	inhibition
CC(C)Cc1nc(N2CCN(C(=O)c3ccco3)CC2)c(C#N)c2c1CCC2	13.3% (inactive)
CCCN(CCC)S(=O)(=O)c1ccc(C(=O)NNc2nc(-c3ccccc3)c3cc(Br)ccc3n2)cc1	-5% (inactive)
Cc1cccc(-c2cc3c(N=O)c4ccccc4c-3n[nH]2)c1	-162% (inactive)
Cc1cc(C)cc(-n2ncc3c2CCCC3NC(=O)C2(C(N)=O)CC2)c1 (stereo unspecified)	7.2% (inactive)
CCOC(=O)c1cccc(NC(=O)COC)c1	4.6% (inactive)
Cc1cc(C)c(N=C2C(=O)Nc3ccccc32)c(C)c1	22.5% (inactive)
COc1ccc(C2NC(=O)NC(C)=C2[N+](=O)[O-])cc1OC (stereo unspecified)	9.2% (inactive)
Cc1c(C(=O)N2CCN(c3ccccn3)CC2)sc2ncnc(N3CCOCC3)c12	-1.8% (inactive)
CCOC(=O)c1ccc(Nc2nc(N3CCOCC3)nc(N3CCOCC3)n2)cc1	-7.2% (inactive)
Cc1ccc(C(=O)Nc2ccc(CC(=O)O)cc2)o1	7.5% (inactive)
CCCc1nnc(NC(=O)CCC(=O)N2CCN(Cc3ccc(F)cc3)CC2)s1	-3.9% (inactive)
CCOc1ccc(N2C(N)=NC(N)=NC2(C)C)cc1	-5.6% (inactive)
Cc1cc([N+](=O)[O-])ccc1NC(=O)C(C)N1CCN(c2ccccn2)CC1 (stereo unspecified)	12% (inactive)
O=C1Nc2ccccc2S/C1=C\C(=O)N1CCCC1	-4% (inactive)
Cc1cc(-c2nnc(SCC(=O)c3ccc(Cl)cc3)o2)no1	1.2% (inactive)
C(=N\Nc1ccccn1)/c1ccc2c(c1)OCCO2	-125% (inactive)
COC(=O)N/N=C/c1ccc([N+](=O)[O-])o1	-0.6% (inactive)
Cc1ccc(C)c(S(=O)(=O)N2CCCOC2CNC(=O)C(=O)NCc2ccncc2)c1 (stereo unspecified)	11.8% (inactive)
CCCCOC(=O)C1=C(C)NC(=O)NC1c1ccc([N+](=O)[O-])s1 (stereo unspecified)	17.4% (inactive)
Cc1cccc(NC(=O)CCSc2ccccc2)c1C	-32.5% (inactive)
Cn1nnc2cc(C(=O)NCc3ccc4c(c3)OCO4)ccc21	-37.1% (inactive)
O=C(N/N=C/c1cc([N+](=O)[O-])ccc1O)C12CC3CC(CC(C3)C1)C2	15% (inactive)
COc1cc2ncnc(NCc3ccco3)c2cc1OC	-78.1% (inactive)
CC(C)(C)C(=O)C[n+]1cccc(C(N)=O)c1	12.8% (inactive)
NC(=O)CC(NC(=O)Cc1ccc(Br)cc1)c1ccc(NCCN2CCOCC2)c([N+](=O)[O-])c1 (stereo unspecified)	-1.2% (inactive)
CCOC(=O)Cc1ccc(NC(=O)c2ccc(C(C)(C)C)cc2)cc1	61.9% (active)

Compound	inhibition
CCN(CC)c1ccc2nc3ccccc3[n+](CC)c2c1	74.8% (active)
c1ccc(-c2csc3nnc(SCc4ccc5c(c4)OCCO5)n23)cc1	33.7% (inactive)
COc1ccc(-c2ncccc2O)cc1	-2.7% (inactive)
Nc1cc(S(=O)(=O)N2CCCCC2)ccc1N1CCOCC1	9.9% (inactive)
Fc1cccc(NC(=S)NCCc2ccccc2)c1	10% (inactive)
O=C(N/N=C/c1ccccc1O)NC12CC3CC(CC(C3)C1)C2	-29.5% (inactive)
O=C(NC1CCCCC1)C1CN(S(=O)(=O)c2ccccc2)CCN1S(=O)(=O)c1ccccc1 (stereo unspecified)	20.9% (inactive)
CCCC(=O)N(CCN1CCOCC1)c1nc2c(C)ccc(C)c2s1	10.7% (inactive)
Cc1occc1-c1nnc(SCC(=O)O)n1-c1ccccc1	-13.8% (inactive)
O=C(O)c1c2c(nc3ccccc13)/C(=C/c1ccc(O)cc1)CCC2	11.1% (inactive)
COc1ccccc1OCc1nnc(SCC(=O)N2CCCC2)o1	4.2% (inactive)
Cc1ccc(NC(=O)C2SC(=Nc3ccccc3)C(C(=O)Nc3ccc(Cl)cc3)=C2N)cc1 (stereo unspecified)	-14.9% (inactive)
COc1cc(-c2nc(-c3ccccn3)no2)cc(OC)c1OC	-18.2% (inactive)
Cc1noc(C)c1CSCC(=O)OCC(=O)NC1CCCCC1	1.1% (inactive)
O=C(CCl)N(c1ccccc1)C1CCCCC1	52.5% (active)
Cc1csc(NC(=O)CSc2nnc(NC(=O)COc3ccc(Cl)cc3)s2)n1	-17.3% (inactive)
COc1ccc(Nc2cc(Nc3ccccc3)ncn2)cc1	-87% (inactive)
CCn1c(=O)c(=O)[nH]c2cc(C(=O)NC(C)c3ccc(S(N)(=O)=O)cc3)ccc21 (stereo unspecified)	-19.7% (inactive)
CC1CN(CCOc2ccc(Cl)c(Cl)c2)CC(C)O1 (stereo unspecified)	-27.9% (inactive)
Cc1nc(NCCc2ccc(S(N)(=O)=O)cc2)c2c(C)c(C)sc2n1	45.1% (inactive)
CC(O)c1cccc(NC(=O)Nc2cccc(NC(=O)Nc3cccc(C(C)O)c3)c2)c1 (stereo unspecified)	73.1% (active)
O=C(Nc1cc(Cl)ccc1O)c1cc2n(n1)C(C(F)(F)F)CC(c1ccc3c(c1)OCO3)N2 (stereo unspecified)	53.1% (active)
O=C(CN1C(=O)NC2(CCCC2)C1=O)Nc1ccccc1C(F)(F)F	18.6% (inactive)
COc1ccc(S(=O)(=O)Nc2cc(OC)c(NC(=O)c3ccco3)cc2OC)cc1	19.5% (inactive)
O=C(CSc1ccc(Cl)cc1)N/N=C/c1ccc([N+](=O)[O-])o1	69.6% (active)
CCOC(=O)Cc1nnc2c(Nc3ccc(Cl)cc3)nc3nonc3n12	14.5% (inactive)

Compound	inhibition
[O-][N+]1=C2CCC/C(=N\O)C2=NC12CCCCC2	-8.9% (inactive)
COc1ccc(CCNC(=O)Nc2cccc([N+](=O)[O-])c2)cc1	79.5% (active)
Cc1cc(C2=NNC(=NCCc3ccccc3)SC2)c(C)n1CC1CCCO1 (stereo unspecified)	-32.5% (inactive)
Cc1ccccc1NC(=O)N1CCCC(c2nc(-c3ccc(C(C)C)cc3)no2)C1 (stereo unspecified)	72.9% (active)
Cc1cccc(NC(=O)C(Cc2ccccc2)n2cccc2)c1 (stereo unspecified)	9.8% (inactive)
Cc1ccc2oc(/N=C(\N)NC(=O)C3CC3)nc2c1	5.6% (inactive)
CCOC(=O)C1CCN(c2ncnc3c2cnn3-c2ccc(Cl)cc2)CC1	57.5% (active)
Cc1cccc(-n2ncc3c2CCCC3NC(=O)C2CCOCC2)c1C (stereo unspecified)	41.8% (inactive)
CCOC(=O)c1sc2nc(C)nc(NCc3ccccc3)c2c1C	22% (inactive)
O=C(Nc1nnc(C2CC2)s1)c1ccc(Cl)c(S(=O)(=O)N2CCc3ccccc3C2)c1	41.6% (inactive)
CCOc1cc(/C=C2\NC(=S)N(C)C2=O)ccc1OCc1ccc(C(=O)O)cc1	-3% (inactive)
Cc1ccc(S(=O)(=O)Nc2ccc(N3CCOCC3)cc2)cc1	0.3% (inactive)
CCOC(=O)N1CCN(Cc2cc(Cl)c3cccnc3c2O)CC1	11.2% (inactive)
Cc1ccc(C(=O)O/N=C(\N)c2ccccn2)cc1	-94.8% (inactive)
N#CC1=C(SCC(=O)NC2CC2)NC(=O)C(C#N)C12CCCCC2 (stereo unspecified)	-1.6% (inactive)
Cc1cc2c(s1)c1cnn(Cc3ccccc3F)c(=O)c1n2C	10.1% (inactive)
COc1ccccc1NCC(=O)N/N=C/c1c(O)ccc2ccccc12	25% (inactive)
CCOC(=O)c1cnc2nc(C)[nH]n2c1=O	-11% (inactive)
Fc1ccc2[nH]c3c(NCc4ccccc4)ncnc3c2c1	62.7% (active)
CCOC(=O)c1sc2nc(C)nc(NCc3ccc(Cl)cc3)c2c1C	51.3% (active)
O=C(CNC(=O)c1ccc(Oc2ccccc2)cc1)OC1CCCCC1=O (stereo unspecified)	10.8% (inactive)
O=C(c1ccc(Br)c([N+](=O)[O-])c1)N1CCN(Cc2ccccc2)CC1	10% (inactive)
CCCCn1c(=O)c(CCC(=O)OCC(=O)Nc2cccc3ccccc23)nc2ccccc21	15.7% (inactive)
Fc1ccc(NC(=S)Nc2cc(Cl)ccc2Cl)cc1	-16.8% (inactive)
COc1ccc(-c2cc(-c3ccc(Cl)cc3)c(C#N)c(SCC(=O)O)n2)cc1	62.5% (active)
CC(=O)N(c1ccccc1)C1CCCC1	16.4% (inactive)

Compound	inhibition
Cc1cc(=O)[nH]c2ccc(S(=O)(=O)Nc3ccccc3)cc12	4.4% (inactive)
CC(C)Nc1ncnc2ccc(Br)cc12	43% (inactive)
Cc1ccc(C)c(N(C)C(=O)c2cc3c(=O)[nH]c4ccc(C)cc4c3s2)c1	-16% (inactive)
COc1ccc(NC(=O)c2sc3nc(N4CCOCC4)c4c(c3c2N)CCCC4)c(OC)c1	30.8% (inactive)
CCOCCCNC(=O)/C(C#N)=C/c1ccc(C(=O)OC)cc1	15.4% (inactive)
Cc1cc(C(=O)CSc2nncn2C)c(C)n1-c1ccccc1	-52.4% (inactive)
O=C(NCC1OCCc2ccccc21)c1ccc(NC(=O)c2cccc(Br)c2)cc1 (stereo unspecified)	2.8% (inactive)
O=C(NC(Cc1ccc2c(c1)OCO2)C(=O)NC(Cc1ccccc1)C(=O)O)c1ccccc1 (stereo unspecified)	0% (inactive)
COc1cccc(OCC(=O)Nc2ccncc2)c1	19.9% (inactive)
CCn1c(=O)c(C(=O)Nc2ccccc2S(N)(=O)=O)c(O)c2ccccc21	-12.7% (inactive)
COc1cc(CC(=O)Nc2nc(-c3ccc(F)c(F)c3)cs2)cc(OC)c1OC	58.7% (active)
c1cc[n+](CCCC[n+]2ccccc2)cc1	7.6% (inactive)
Cc1[nH]c2ccccc2c1-c1nc2ccccc2[nH]c1=O	4.1% (inactive)
CC(C)c1ccc(C(C)NCCS(=O)(=O)c2ccc(Cl)cc2)cc1 (stereo unspecified)	14.9% (inactive)
CN1C(=O)C2(C(C#N)=C(N)N(c3ccc(Cl)cc3)C3=C2C(=O)CC(C)(C)C3)c2ccccc21 (stereo unspecified)	5.6% (inactive)
CCOC(=O)C1CCN(S(=O)(=O)c2cc(C(=O)OC)n(C)c2)CC1	18.2% (inactive)
CCC(=O)N1CCc2cc(S(=O)(=O)CCC(=O)NC(C)CC)ccc21 (stereo unspecified)	10.4% (inactive)
O=C(Oc1ccccc1C(=O)Nc1ccccc1)c1ccc(Br)c([N+](=O)[O-])c1	-12.7% (inactive)
COc1ccc(N2CCN(CC(=O)NCc3ccccc3)CC2)cc1	-7.3% (inactive)
COc1cc(/C=N/N2CCN(Cc3ccc(C)cc3)CC2)cc(OC)c1O	2.5% (inactive)
COc1ccc(C)cc1NS(=O)(=O)c1ccc(-c2cnc(C3CC3)o2)cc1	27.1% (inactive)
CCC(C(=O)NC1CCCC1)N(C(=O)Cn1nnc(-c2ccc(C)o2)n1)c1cccc(O)c1 (stereo unspecified)	8.2% (inactive)
N#Cc1ccccc1NC(=O)C1SC(=Nc2ccccc2)C(C(=O)Nc2ccc(Cl)cc2)=C1N (stereo unspecified)	50.7% (active)
